The full list was thinned out, with hits kept by preference.
BoNT-F LC inh = BoNT F light chain protease inhibition; 0.22% of 360,000 active; AID 588497; inhibition, % at 10 µM; Multiplex microsphere protease cleavage assay, flow cytometry; in the data active = inhibition above about 35%, passing the limit was not always enough; inconclusive = no clear call, values can overlap the other calls; note: plate controls were buffer without enzyme for full effect and enzyme alone for no effect
Anthrax LF prot = inhibitors of Bacillus anthracis lethal factor protease; P15917; multiplex microsphere protease cleavage assay, LF; inhibition, % at 10 µM; 0.12% of 360,000 active; note: plate controls were buffer without enzyme for full effect and enzyme alone for no effect
BoNT-A LC inh2 = BoNT A light chain protease inhibition | multiplex microsphere protease substrate cleavage, flow cytometry | inhibition, % at 10 µM | 0.17% of 360,000 active | AID 588499; note: plate controls were buffer without enzyme for full effect and enzyme alone for no effect
Bead autofluor = counter-screen for toxin protease inhibitors: compound fluorescence; compound autofluorescence counterscreen, microsphere flow cytometry; active compounds read high; 3.1% of 360,000 active; fluorescence intensity (test concentration not listed); AID 624483; in the data active = fluorescence intensity above about 16000; inconclusive = no clear call, values can overlap the other calls
TcdB GH inh = blocks C. difficile toxin B glycohydrolase activity. P18177. TcdB glycohydrolase enzymatic assay, plate reader. inhibition, % at 9.99 µM. 0.24% of 350,000 active. AID 652162; in the data active = inhibition above about 10%
The depositor's hits bear a star; ? = inconclusive; · = no result given. Cut-off read from the data, not from the text of the source, unless noted: active = inhibition above about 30%; inconclusive = no clear call, values can overlap the other calls; inactive = below that.

SMILES	BoNT-F LC inh	Anthrax LF prot	BoNT-A LC inh2	Bead autofluor	TcdB GH inh
C[C@@H]1CCCCO[C@H](CN(C)Cc2ccc(C(=O)O)cc2)[C@H](C)CN([C@@H](C)CO)C(=O)c2cc(N(C)C)ccc2O1	·	·	·	·	-10.4
COc1ccc(C#Cc2ccc3c(c2)O[C@H](CN(C)S(=O)(=O)c2ccccc2F)[C@@H](C)CN([C@@H](C)CO)S3(=O)=O)cc1	·	·	·	·	-1.8
C[C@@H]1CN([C@@H](C)CO)C(=O)c2cc(C#CC3(O)CCCC3)cnc2O[C@H]1CN(C)C(=O)C1CCC1	·	·	·	·	-0.2
COC(=O)c1c(NC(=O)c2cnccn2)sc2c1CCC2	3.3	-0.1	0.1	3809	·
Cc1ccc(S(=O)(=O)N2CCCC(C(=O)NCCCN3CCCCC3C)C2)cc1 (stereo unspecified)	0.5	1.6	1.8	25210*	1.2
CN(C)CCCNC(=O)[C@H]1[C@H](CO)[C@H]2Cn3c(ccc(C4=CCCC4)c3=O)[C@H]2N1CCC(F)(F)F	·	·	·	·	1.1
O=C(C[C@@H]1C=C[C@@H](NS(=O)(=O)c2ccc(F)cc2)[C@H](CO)O1)N1CCC(Cc2ccccc2)CC1	·	·	·	·	-0.4
CC1(C)CC(=O)C2=C(C1)NCN(Cc1ccccc1)C2	-1.4	-12.8	-0.3	16534*	·
CC1=C(C(=O)OCC2CCCO2)C(c2ccccc2)C2=C(CCCC2=O)N1 (stereo unspecified)	-0.5	2.1	-0.3	4901	1.7
C/C=C/c1cnc2c(c1)C(=O)N([C@@H](C)CO)C[C@H](C)[C@H](CN(C)C(=O)c1cccc(F)c1)O2	·	·	·	·	0.0
C[C@H](CO)N1C[C@H](C)[C@H](CN(C)C(=O)CCCN(C)C)OCCCC[C@H](C)Oc2ccc(NC(=O)Cc3ccccc3)cc2C1=O	·	·	·	·	0.5
Cc1ccccc1-c1nn[nH]n1	-4.8	-0.2	-5.0	21118*	·
C=CCn1c(SCC(=O)c2cc(C)n(C(C)COC)c2C)nc2sc(C)c(C)c2c1=O (stereo unspecified)	3.8	-17.5	?	19713*	·
CC1CCC(NC(=O)C2c3ccccc3C(=O)N2CCCN2CCOCC2)CC1 (stereo unspecified)	-3.2	-2.0	?	24072*	·
CCOC(=O)c1[nH]c(C)c(C(=O)N2CCN(c3ccc(F)cc3)CC2)c1C	2.0	-2.5	3.8	21567*	·
Cc1ccc(S(=O)(=O)Oc2ccc(C(c3c(C)[nH][nH]c3=O)c3c(C)[nH][nH]c3=O)cc2)cc1	-3.1	-0.3	-0.6	8095	1.0
COc1ccc(-c2nc(-n3c(C)c(C(C)=O)c(C(C)=O)c3C)sc2C)cc1OC	-4.4	-2.1	-0.6	5892	·
Cc1cc(NCCN2CCOCC2)n2nc(C)c(-c3ccccc3)c2n1	-27.5	-3.9	-0.1	4901	·
CCOC(=O)c1[nH]c(C)c(C(=O)N2CCN(C(=O)c3ccco3)CC2)c1C	10.0	0.3	0.1	7638	5.0
O=S(=O)(c1ccccc1)N1CCCCN2[C@H](C1)[C@H](c1ccc(-c3cncnc3)cc1)[C@@H]2CO	·	·	·	·	-0.5
C[C@@H]1CN([C@@H](C)CO)C(=O)c2cc(NS(C)(=O)=O)ccc2O[C@H]1CN(C)C(=O)NC1CCCCC1	·	·	·	·	0.9
CCOC(=O)N1CCN(c2cc(N3CCN(CC)CC3)c(F)cc2[N+](=O)[O-])CC1C (stereo unspecified)	0.8	-5.3	3.2	18259*	·
CC(=O)N(C)C[C@@H]1Oc2ncc(C#Cc3ccncc3)cc2C(=O)N([C@H](C)CO)C[C@@H]1C	·	·	·	·	-0.8
CS(=O)(=O)N(CC(=O)N1CCCCCC1)Cc1ccc(Cl)cc1	4.4	-0.7	?	22456*	·
Cc1ccc(NC(=O)CCn2nc(C)cc2C)c(C)c1	-5.5	-3.5	0.6	5512	·
SMILES	BoNT-F LC inh	Anthrax LF prot	BoNT-A LC inh2	Bead autofluor	TcdB GH inh
O=C(Nc1cccc(O)c1)c1ccc(Br)c(S(=O)(=O)N2CCCCC2)c1	-6.3	-3.4	-4.0	24544*	-1.0
CCn1c(COc2ccc(Cl)c(C)c2)nnc1SCC(=O)N1CCCC1	-2.5	-1.3	?	20792*	1.4
CCOc1ccccc1C(=O)OCC(=O)Nc1ncc(C(F)(F)F)cc1Cl	-5.8	0.0	-6.0	21522*	·
CC1CN(O)C2CCc3c(no[n+]3[O-])C12O (stereo unspecified)	-0.7	-2.5	-0.4	9901	·
O=C(Nc1ccccc1)c1ccc(N2CCN(c3ccccc3)CC2)c(S(=O)(=O)N2CCOCC2)c1	29.9	-35.7	16.5	13379	·
CCOC(=O)CSc1nnc(CSc2nc3sc4c(c3c(=O)[nH]2)CCC4)n1-c1ccccc1	1.7	1.4	0.5	21953*	·
O=C1CC(N2CCC(c3nc4ccccc4s3)CC2)C(=O)N1Cc1ccccc1 (stereo unspecified)	-2.3	-5.2	-1.3	23583*	·
CC(=O)C(N=Nc1ccccc1)(Sc1nnc(-c2ccccc2)n1-c1ccccc1)C(C)=O	-2.8	1.4	-2.4	22141*	·
CCC1(C)Cc2c(sc3nnn(Cc4ccccc4Cl)c(=O)c23)CO1 (stereo unspecified)	-2.9	3.8	0.3	20244*	·
O=C(C[C@@H]1CC[C@@H](NC(=O)NC2CCCCC2)[C@@H](CO)O1)NCc1ccc(Cl)cc1	·	·	·	·	-0.4
C[C@H]1CN([C@@H](C)CO)C(=O)c2cc(Br)cnc2O[C@@H]1CN(C)Cc1ccncc1	·	·	·	·	-0.4
C/C(=C\C(=O)Nc1cc(C)on1)c1ccccc1	-3.4	-1.9	-1.3	22891*	·
O=C(C1CC2C=CC1C2)N1CCN(c2ccccc2)CC1 (stereo unspecified)	-10.3	-2.9	-0.4	4217	1.2
O=C1c2ccccc2S(=O)(=O)N1CC(O)Cn1ccc2ccccc21 (stereo unspecified)	25.0	28.8	156.2*	22501*	·
CCOC(=O)c1sc(=S)[nH]c1C	0.4	-3.0	0.3	3620	11.7*
O=C(Cn1nc(Cl)nc1Cl)c1cc2ccccc2oc1=O	2.5	-2.2	1.4	16246*	·
C=CCn1c(O)c(C(C)=NCc2cccnc2)c(=O)[nH]c1=O	-3.5	-1.9	-1.8	17471*	·
Cc1cc(C(=O)Nc2ccc(Cl)cc2)on1	-8.4	-16.0	-3.5	3482	1.8
COC(=O)c1ccc(NC(=S)N2CCN(Cc3ccccc3)CC2)cc1	-0.8	-1.9	-0.3	6365	·
CC1CCCN(c2oc(-c3cccc4ccccc34)nc2C#N)C1 (stereo unspecified)	16.3	-15.0	10.0	17536*	·
COc1ccc(CNC(=O)c2noc3c2CCCCC3)cc1	-1.5	-4.5	-1.2	21035*	·
CCOC(=O)N1CCN(C(=O)Nc2cccc(Cl)c2)CC1	4.0	-1.9	3.8	19827*	·
COc1ccc(/C=C/C(=O)c2ccncc2)c2ccccc12	5.8	20.9	44.9*	2665	·
Cc1ccc(C(=O)NC2CCCCCCC2)c(Cl)c1	26.9	-9.3	3.4	4031	-7.4
CCOC(=O)c1c(C)c(C(=O)N2CCCCCC2)c(C)n1CC	0.0	-0.1	?	20617*	0.7
C[C@@H]1CN([C@@H](C)CO)C(=O)c2cc(NC(=O)Nc3ccc(C(F)(F)F)cc3)ccc2O[C@@H]1CN(C)C	·	·	·	·	-0.7
O=C(c1ccncc1)N(Cc1ccco1)Cc1cc2ccccc2[nH]c1=O	1.8	0.2	1.8	22113*	·
Cc1ccc(O)c(C(=O)c2cnc3c(c2)CN(C)C(=O)N3)c1	6.0	-3.5	3.0	21945*	·
